Assay results reported in the supplement of paper PMC6411743.
± gives the standard deviation of the averaged measurements. Targets with the largest changes are over-represented here; the source holds about 5,400 in all.

Compound: Nc1nc2c(ncn2[C@@H]2O[C@H](COP(=O)(O)OP(=O)(O)OP(=O)(O)O)[C@@H](O)[C@H]2O)c(=O)[nH]1 [guanosine triphosphate]
Assay: NP40-soluble protein abundance relative to vehicle (solubility fold change) (ratio); higher = more soluble protein in presence of GTP
How it was run: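 Jurkat crude lysate (Dounce-homogenised) was treated with eight concentrations from 0.1 to 10 mM for 10 min at room temperature, then 3 min at 37 °C. It was solubilised with 0.8% NP40 and benzonase (60 min, 4 °C) and ultracentrifuged, and the supernatant was TMT-labelled for LC-MS/MS. Intensities were vsn-normalised, and the value is the fold change against the NP40-processed vehicle per replicate, from three independent experiments.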

UniProt P01137, sequence (P01137 whole entry): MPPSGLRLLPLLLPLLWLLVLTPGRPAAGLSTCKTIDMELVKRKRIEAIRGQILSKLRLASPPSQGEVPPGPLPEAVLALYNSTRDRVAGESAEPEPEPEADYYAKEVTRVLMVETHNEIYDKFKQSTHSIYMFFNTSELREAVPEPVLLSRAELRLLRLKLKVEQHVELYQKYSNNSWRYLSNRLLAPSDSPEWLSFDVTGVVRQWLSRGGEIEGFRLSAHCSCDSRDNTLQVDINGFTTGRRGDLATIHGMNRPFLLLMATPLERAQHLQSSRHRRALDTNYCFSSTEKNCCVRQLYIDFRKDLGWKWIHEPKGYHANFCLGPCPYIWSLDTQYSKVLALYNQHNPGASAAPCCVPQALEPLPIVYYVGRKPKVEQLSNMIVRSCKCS
UniProt O60669, sequence (O60669 whole entry): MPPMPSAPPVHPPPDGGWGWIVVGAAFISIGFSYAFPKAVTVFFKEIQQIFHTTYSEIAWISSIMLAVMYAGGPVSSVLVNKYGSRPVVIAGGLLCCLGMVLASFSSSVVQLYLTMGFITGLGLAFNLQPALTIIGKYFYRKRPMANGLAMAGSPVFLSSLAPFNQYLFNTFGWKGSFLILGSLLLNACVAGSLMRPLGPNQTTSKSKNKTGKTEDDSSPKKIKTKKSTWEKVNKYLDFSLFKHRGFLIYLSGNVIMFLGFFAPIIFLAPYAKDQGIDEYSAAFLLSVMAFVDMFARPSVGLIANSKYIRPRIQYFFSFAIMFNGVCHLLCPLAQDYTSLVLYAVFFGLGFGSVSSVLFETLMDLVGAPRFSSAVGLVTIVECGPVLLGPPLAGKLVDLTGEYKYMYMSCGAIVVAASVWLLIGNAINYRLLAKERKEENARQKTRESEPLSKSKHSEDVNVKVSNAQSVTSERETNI
UniProt O43865, sequence (O43865 whole entry): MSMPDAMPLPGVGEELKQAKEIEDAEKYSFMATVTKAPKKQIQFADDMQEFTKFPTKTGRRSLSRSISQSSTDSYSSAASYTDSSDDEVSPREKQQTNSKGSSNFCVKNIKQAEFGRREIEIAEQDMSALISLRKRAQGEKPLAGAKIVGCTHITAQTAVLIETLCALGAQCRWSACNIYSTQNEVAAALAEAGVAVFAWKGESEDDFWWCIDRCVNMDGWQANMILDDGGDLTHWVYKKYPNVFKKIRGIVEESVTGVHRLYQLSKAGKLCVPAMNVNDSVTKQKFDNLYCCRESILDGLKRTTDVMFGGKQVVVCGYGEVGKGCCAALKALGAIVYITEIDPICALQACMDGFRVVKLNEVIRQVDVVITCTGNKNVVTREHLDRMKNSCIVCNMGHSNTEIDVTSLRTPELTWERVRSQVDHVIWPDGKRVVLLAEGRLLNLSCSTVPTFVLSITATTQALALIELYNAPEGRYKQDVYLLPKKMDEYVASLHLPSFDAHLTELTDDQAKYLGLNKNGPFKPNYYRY
UniProt O15111, sequence (O15111 whole entry): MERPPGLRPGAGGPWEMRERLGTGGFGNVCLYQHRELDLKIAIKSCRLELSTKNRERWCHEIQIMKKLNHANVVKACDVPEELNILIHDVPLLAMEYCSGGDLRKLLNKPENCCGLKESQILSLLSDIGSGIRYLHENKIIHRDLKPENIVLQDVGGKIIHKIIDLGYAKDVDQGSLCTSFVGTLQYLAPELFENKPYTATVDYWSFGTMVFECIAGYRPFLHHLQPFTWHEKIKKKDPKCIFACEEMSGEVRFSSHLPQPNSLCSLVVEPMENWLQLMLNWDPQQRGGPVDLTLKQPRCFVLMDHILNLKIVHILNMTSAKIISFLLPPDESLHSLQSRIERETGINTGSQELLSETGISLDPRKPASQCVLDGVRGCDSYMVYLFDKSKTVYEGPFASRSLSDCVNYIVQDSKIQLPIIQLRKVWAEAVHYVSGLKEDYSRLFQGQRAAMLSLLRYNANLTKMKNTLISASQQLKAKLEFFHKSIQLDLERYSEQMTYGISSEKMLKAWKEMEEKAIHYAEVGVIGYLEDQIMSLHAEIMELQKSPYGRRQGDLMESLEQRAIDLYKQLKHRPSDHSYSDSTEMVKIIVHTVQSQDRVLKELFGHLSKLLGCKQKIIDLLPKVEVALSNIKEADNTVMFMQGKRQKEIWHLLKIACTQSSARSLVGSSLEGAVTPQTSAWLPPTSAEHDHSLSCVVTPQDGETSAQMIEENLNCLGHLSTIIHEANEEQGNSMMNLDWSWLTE
UniProt P17900, sequence (P17900 whole entry): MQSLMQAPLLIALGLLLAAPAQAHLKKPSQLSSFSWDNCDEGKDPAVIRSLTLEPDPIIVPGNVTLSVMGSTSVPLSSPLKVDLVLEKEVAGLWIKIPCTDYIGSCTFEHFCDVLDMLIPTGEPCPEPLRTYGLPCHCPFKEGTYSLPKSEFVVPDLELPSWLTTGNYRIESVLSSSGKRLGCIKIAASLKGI
UniProt O60287, sequence (O60287 whole entry): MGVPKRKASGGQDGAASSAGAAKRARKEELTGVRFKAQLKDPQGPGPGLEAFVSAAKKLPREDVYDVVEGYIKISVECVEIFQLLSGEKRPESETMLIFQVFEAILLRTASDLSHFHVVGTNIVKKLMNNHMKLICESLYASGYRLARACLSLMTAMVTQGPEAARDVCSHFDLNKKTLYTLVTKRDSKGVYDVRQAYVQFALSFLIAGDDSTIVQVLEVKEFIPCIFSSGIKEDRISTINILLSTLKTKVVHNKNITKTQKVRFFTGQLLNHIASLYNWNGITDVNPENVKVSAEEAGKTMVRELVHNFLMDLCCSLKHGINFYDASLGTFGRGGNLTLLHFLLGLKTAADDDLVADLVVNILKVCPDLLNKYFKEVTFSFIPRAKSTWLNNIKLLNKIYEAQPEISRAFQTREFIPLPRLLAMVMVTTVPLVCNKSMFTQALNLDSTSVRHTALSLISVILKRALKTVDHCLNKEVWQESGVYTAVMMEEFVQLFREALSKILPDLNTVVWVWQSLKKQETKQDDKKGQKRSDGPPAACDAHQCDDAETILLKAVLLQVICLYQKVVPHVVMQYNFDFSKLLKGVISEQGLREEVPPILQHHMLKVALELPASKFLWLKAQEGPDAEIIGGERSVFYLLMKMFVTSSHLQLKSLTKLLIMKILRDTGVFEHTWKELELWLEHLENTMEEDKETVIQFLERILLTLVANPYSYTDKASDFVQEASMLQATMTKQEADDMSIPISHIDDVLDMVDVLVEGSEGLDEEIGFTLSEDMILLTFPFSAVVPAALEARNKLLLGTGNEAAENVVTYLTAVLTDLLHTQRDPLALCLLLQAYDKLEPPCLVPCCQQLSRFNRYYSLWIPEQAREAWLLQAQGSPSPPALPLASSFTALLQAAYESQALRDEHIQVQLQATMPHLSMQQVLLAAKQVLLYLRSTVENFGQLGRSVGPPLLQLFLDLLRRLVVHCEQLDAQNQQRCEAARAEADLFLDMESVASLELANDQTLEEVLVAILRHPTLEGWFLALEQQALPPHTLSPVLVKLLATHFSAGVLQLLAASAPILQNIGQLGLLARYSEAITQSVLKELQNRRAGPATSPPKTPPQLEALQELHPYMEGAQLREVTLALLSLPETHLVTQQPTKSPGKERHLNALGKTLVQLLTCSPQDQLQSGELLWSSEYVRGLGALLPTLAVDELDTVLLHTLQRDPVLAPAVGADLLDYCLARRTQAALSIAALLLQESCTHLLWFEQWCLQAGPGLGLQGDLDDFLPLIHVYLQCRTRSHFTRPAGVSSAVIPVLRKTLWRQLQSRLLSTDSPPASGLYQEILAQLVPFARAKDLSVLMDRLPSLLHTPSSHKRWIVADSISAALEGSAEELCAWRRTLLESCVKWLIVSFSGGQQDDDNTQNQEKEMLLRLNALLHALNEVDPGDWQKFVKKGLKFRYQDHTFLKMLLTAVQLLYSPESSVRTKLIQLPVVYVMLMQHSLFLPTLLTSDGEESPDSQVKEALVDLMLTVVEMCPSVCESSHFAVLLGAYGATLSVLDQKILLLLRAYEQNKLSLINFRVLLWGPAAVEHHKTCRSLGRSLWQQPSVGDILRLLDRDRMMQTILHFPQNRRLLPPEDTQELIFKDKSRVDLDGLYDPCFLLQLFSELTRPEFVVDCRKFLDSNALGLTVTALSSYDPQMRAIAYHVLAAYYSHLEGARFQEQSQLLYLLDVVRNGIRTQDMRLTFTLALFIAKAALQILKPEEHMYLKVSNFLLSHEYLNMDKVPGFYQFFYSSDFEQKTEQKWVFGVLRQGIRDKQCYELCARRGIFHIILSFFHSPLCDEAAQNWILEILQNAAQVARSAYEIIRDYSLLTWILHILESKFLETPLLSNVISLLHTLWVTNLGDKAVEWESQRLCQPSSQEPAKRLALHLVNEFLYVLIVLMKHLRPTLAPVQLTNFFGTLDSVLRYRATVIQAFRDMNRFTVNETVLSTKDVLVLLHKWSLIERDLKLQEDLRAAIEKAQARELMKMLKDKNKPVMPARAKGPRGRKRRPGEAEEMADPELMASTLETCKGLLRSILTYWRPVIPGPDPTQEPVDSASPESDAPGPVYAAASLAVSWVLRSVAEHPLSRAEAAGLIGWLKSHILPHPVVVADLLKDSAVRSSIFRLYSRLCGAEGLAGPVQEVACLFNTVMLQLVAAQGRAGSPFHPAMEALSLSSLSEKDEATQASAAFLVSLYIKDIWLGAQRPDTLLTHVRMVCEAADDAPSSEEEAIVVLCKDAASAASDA
UniProt Q01081, sequence (Q01081 whole entry, looked up, other chains not shown): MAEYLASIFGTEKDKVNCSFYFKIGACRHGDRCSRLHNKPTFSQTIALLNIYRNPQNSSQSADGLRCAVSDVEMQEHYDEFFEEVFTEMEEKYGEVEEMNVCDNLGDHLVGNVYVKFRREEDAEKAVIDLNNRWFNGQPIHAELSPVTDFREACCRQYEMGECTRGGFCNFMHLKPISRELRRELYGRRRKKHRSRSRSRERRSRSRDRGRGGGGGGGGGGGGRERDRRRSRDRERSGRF
UniProt O43181, sequence (O43181 whole entry): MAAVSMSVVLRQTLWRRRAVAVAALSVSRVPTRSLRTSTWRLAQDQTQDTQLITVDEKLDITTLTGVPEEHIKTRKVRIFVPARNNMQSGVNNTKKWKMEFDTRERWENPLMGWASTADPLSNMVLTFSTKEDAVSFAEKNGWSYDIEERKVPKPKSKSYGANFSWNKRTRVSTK

Target	NP40-soluble protein abundance (concentration: 0.1mM)	NP40-soluble protein abundance (concentration: 0.5mM)	NP40-soluble protein abundance (concentration: 1mM)	NP40-soluble protein abundance (concentration: 2mM)	NP40-soluble protein abundance (concentration: 4mM)	NP40-soluble protein abundance (concentration: 6mM)	NP40-soluble protein abundance (concentration: 8mM)	NP40-soluble protein abundance (concentration: 10mM)
UniProt O60488|O60488-2|D6RD96	1.02 ± 0.028	1.08 ± 0.053	0.9363 ± 0.0046	0.939 ± 0.066	0.908 ± 0.045	0.905 ± 0.049	0.894 ± 0.039	0.843 ± 0.086
P0C0S5|Q71UI9 (UniProt Q71UI9+P0C0S5)	0.898 ± 0.042	0.919 ± 0.033	1.11 ± 0.065	1.11 ± 0.06	1.12 ± 0.06	1.25 ± 0.094	1.25 ± 0.079	1.57 ± 0.18
FXR1 (UniProt P51114)	1.13 ± 0.11	1.23 ± 0.075	1.31 ± 0.042	1.54 ± 0.07	1.885 ± 0.0094	2.02 ± 0.03	2.16 ± 0.091	2.28 ± 0.13
UniProt P49840	0.981 ± 0.028	1.03 ± 0.029	0.913 ± 0.022	0.939 ± 0.02	0.921 ± 0.044	0.925 ± 0.021	0.875 ± 0.051	0.888 ± 0.051
DLAT (UniProt P10515)	1.11 ± 0.22	1.28 ± 0.39	1.47 ± 0.56	1.85 ± 0.82	2.12 ± 1.1	2.06 ± 1.1	1.98 ± 0.98	1.91 ± 0.99
XPO1 (UniProt O14980)	1.01 ± 0.027	1.02 ± 0.033	0.936 ± 0.022	0.926 ± 0.072	0.916 ± 0.054	0.918 ± 0.033	0.882 ± 0.023	0.848 ± 0.044
UniProt O43665|O43665-2|O43665-3	0.802 ± 0.079	0.748 ± 0.035	0.872 ± 0.14	0.865 ± 0.068	0.791 ± 0.038	0.837 ± 0.034	0.79 ± 0.089	0.909 ± 0.14
P39880-3|Q13948|Q13948-2|P39880 (UniProt Q13948+P39880)	0.948 ± 0.035	0.948 ± 0.058	1.01 ± 0.049	0.978 ± 0.063	1.01 ± 0.054	0.997 ± 0.052	1.03 ± 0.024	1.05 ± 0.063
HMGN4 (UniProt O00479)	1.08 ± 0.057	1.06 ± 0.12	1.02 ± 0.12	1.31 ± 0.04	1.83 ± 0.15	2.26 ± 0.16	1.51 ± 0.74	4.79 ± 0.19
UniProt P28907	0.92 ± 0.058	0.876 ± 0.075	0.927 ± 0.063	0.902 ± 0.091	0.891 ± 0.088	0.925 ± 0.088	0.895 ± 0.1	0.894 ± 0.058
UniProt O60508|Q5SRN1	1.07 ± 0.031	1.1 ± 0.017	1.09 ± 0.022	1.072 ± 0.0076	1.05 ± 0.034	1.07 ± 0.053	1.11 ± 0.013	1.08 ± 0.042
UniProt P27540|P27540-2|P27540-4	0.978 ± 0.071	0.957 ± 0.12	0.957 ± 0.027	0.982 ± 0.11	1.02 ± 0.023	0.961 ± 0.055	0.961 ± 0.059	0.927 ± 0.027
UniProt P11388|P11388-2|P11388-3|P11388-4	1.06 ± 0.054	1.14 ± 0.036	1.2 ± 0.022	1.43 ± 0.052	1.73 ± 0.1	1.94 ± 0.16	2.01 ± 0.18	2.12 ± 0.15
AK4 (UniProt P27144)	0.983 ± 0.072	0.887 ± 0.088	1.03 ± 0.042	1 ± 0.075	1.03 ± 0.11	0.987 ± 0.11	0.975 ± 0.16	0.983 ± 0.11
PYGB (UniProt P11216)	1.11 ± 0.12	1.19 ± 0.21	1.2 ± 0.28	1.45 ± 0.5	1.71 ± 0.63	1.78 ± 0.69	1.75 ± 0.61	1.79 ± 0.67
TGFB1 (UniProt P01137)	0.926 ± 0.072	1.02 ± 0.11	0.908 ± 0.091	0.961 ± 0.092	0.987 ± 0.055	0.958 ± 0.088	0.896 ± 0.11	0.968 ± 0.14
UniProt P20339|P20339-2	0.999 ± 0.016	1.08 ± 0.04	0.875 ± 0.057	0.937 ± 0.059	0.865 ± 0.034	0.85 ± 0.024	0.82 ± 0.13	0.828 ± 0.14
UniProt O75170|O75170-2|O75170-3|O75170-4|O75170-5	1 ± 0.15	0.979 ± 0.059	1.03 ± 0.12	1 ± 0.043	0.973 ± 0.071	0.992 ± 0.056	0.963 ± 0.065	1.05 ± 0.075
UniProt P26368|P26368-2	1.21 ± 0.06	1.64 ± 0.23	1.67 ± 0.25	1.69 ± 0.25	1.7 ± 0.29	1.75 ± 0.25	1.73 ± 0.29	1.71 ± 0.26
NDUFS4 (UniProt O43181)	1 ± 0.029	1.047 ± 0.0028	1.08 ± 0.053	1.12 ± 0.1	1.09 ± 0.12	1.1 ± 0.12	1.14 ± 0.18	1.1 ± 0.15
UniProt O15111	1.03 ± 0.04	1.04 ± 0.07	0.963 ± 0.052	0.964 ± 0.081	0.961 ± 0.06	0.927 ± 0.061	0.891 ± 0.013	0.887 ± 0.024
UniProt O43865	0.969 ± 0.025	0.99 ± 0.044	0.959 ± 0.057	0.944 ± 0.025	0.914 ± 0.021	0.955 ± 0.029	0.973 ± 0.056	0.98 ± 0.047
SLC16A7 (UniProt O60669)	1.09 ± 0.034	0.98 ± 0.24	1.143 ± 0.0046	1.06 ± 0.15	1.1 ± 0.079	0.966 ± 0.15	1.12 ± 0.089	1.05 ± 0.16
P0DN76|Q01081|Q01081-2 (UniProt Q01081+P0DN76)	1.23 ± 0.074	1.61 ± 0.28	1.64 ± 0.32	1.67 ± 0.32	1.71 ± 0.36	1.78 ± 0.4	1.79 ± 0.45	1.76 ± 0.38
ARPC1B (UniProt O15143)	1 ± 0.045	1.04 ± 0.056	0.933 ± 0.034	0.942 ± 0.062	0.928 ± 0.056	0.948 ± 0.04	0.923 ± 0.017	0.887 ± 0.012
URB1 (UniProt O60287)	1.07 ± 0.019	1.16 ± 0.061	1.21 ± 0.076	1.41 ± 0.097	1.79 ± 0.072	1.95 ± 0.13	2.18 ± 0.082	2.34 ± 0.033
UniProt P27824|P27824-2	0.965 ± 0.034	1 ± 0.013	0.95 ± 0.04	0.928 ± 0.048	0.883 ± 0.061	0.922 ± 0.06	0.906 ± 0.035	0.896 ± 0.051
UniProt O75143|O75143-2|O75143-5	0.993 ± 0.038	0.996 ± 0.042	1.01 ± 0.065	1.02 ± 0.081	0.967 ± 0.024	0.959 ± 0.088	0.937 ± 0.058	0.947 ± 0.041
GM2A (UniProt P17900)	0.851 ± 0.015	0.931 ± 0.022	0.876 ± 0.013	0.923 ± 0.1	0.853 ± 0.042	0.859 ± 0.013	0.856 ± 0.12	0.927 ± 0.067
